Screening data deposited in PubChem by Sanford-Burnham Center for Chemical Genomics.
tim10-1 inh: growth inhibitors of tim10-1 mutant yeast; S. cerevisiae tim10-1 ts strain growth, BacTiter-Glo, 24 h; inhibition, % at 20 µM; 330,000 compounds, 2.2% hits; AID 463190;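 active = inhibition of at least 40%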;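 note: mutant grown at 25 °C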
TIM10 inh: inhibits growth of TIM10 yeast strain. inhibition, % at 10 µM. 330,000 compounds, 1.4% hits. S. cerevisiae TIM10 strain growth, BacTiter-Glo luminescence, 24 h;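 active = inhibition of 40% or more at the single tested concentration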;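 note: wild-type TIM10 isogenic control strain grown at permissive 25 °C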
NALP1 yeast inh: NALP1 inhibition; S. cerevisiae NALP1/ASC/caspase-1 growth, X-gal OD620, 72 h; inhibition, % at 10 µM; 280,000 compounds, 0.61% hits; AID 2071; in the data active = inhibition mostly above about 24%, no sharp cut-off; inactive = mostly below about 32%
NLRP3 yeast inh: blocks the NALP3 inflammasome reconstituted in yeast; Yeast reconstituted NLRP3/ASC/caspase-1, beta-gal luminescence, 24 h; inhibition, % at 10 µM; 330,000 compounds, 0.39% hits; AID 2825;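 active = inhibition of 50% or more; inactive = inhibition below 50%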
tim23-1 inh: tim23-1 yeast growth inhibition | S. cerevisiae tim23-1 growth, BacTiter-Glo luminescence, 24 h | inhibition, % at 20 µM | 330,000 compounds, 1.3% hits | AID 463212;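 active = growth inhibition of the mutant yeast at or above 50%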;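 note: temperature-sensitive mutant grown at 25 °C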
NALP3 yeast conf: NALP3 inhibition confirmation in yeast. shares compounds with NLRP3 yeast inh. yeast expressing human NALP3, luminescence. inhibition, % at 10 µM. 1,300 compounds, 81% hits. AID 435006; in the data active = inhibition above about 48%
Casp1-ASC yeast: active in yeast caspase-1-ASC counter-screen for NALP3 inhibitors. yeast expressing Caspase-1-ASC, luminescence counter screen. shares compounds with NLRP3 yeast inh. inhibition, % at 10 µM. 1,000 compounds, 66% hits
NALP3 yeast rt: retest-confirmed inhibitor of NALP3 in yeast; inhibition, % at 10 µM; yeast expressing human NALP3, luminescence read-out; AID 488794; 1,000 compounds, 53% hits; shares compounds with NLRP3 yeast inh
Of the large screens only hits and unclear results are named; the others gave an inactive call (follow-up assays come after a bar, where shown); ! = not confirmed by another sample. Most compounds without a hit are left out; they make up all but 4.1% or so of the library. Cut-off read from the data, not from the text of the source, unless noted: active = inhibition above about 50%; inactive = the rest.

CCn1c(NN)nc2sc3c(c2c1=O)CCC3	none
COCCNC(=O)CSc1ncnc2sccc12	NALP1 yeast inh 38
O=C(c1cc(-c2ccccn2)nc2c(Cl)cccc12)N1CCN(S(=O)(=O)c2ccccc2)CC1	none
O=C(NC1CC1)C1=C[C@H](C2CCCCC2)C[C@H](OCc2ccc(CO)cc2)O1	NLRP3 yeast inh 57.5 | NALP3 yeast conf 60.5 | Casp1-ASC yeast 62.3 | NALP3 yeast rt inactive
O=S(=O)(NC1CC2CCC1C2)c1ccc(Br)s1 (stereo not given)	NLRP3 yeast inh 50.4 | NALP3 yeast conf 62.7 | Casp1-ASC yeast 59.4 | NALP3 yeast rt inactive
Cc1ccc(NC(=O)c2cc3ccccc3o2)cc1Cl	NLRP3 yeast inh 50 | NALP3 yeast conf 68 | Casp1-ASC yeast inactive | NALP3 yeast rt inactive
Cc1cc(C)n2ncc(-c3cccc(Br)c3)c2n1	NLRP3 yeast inh 50.5 | NALP3 yeast conf 61.6 | Casp1-ASC yeast inactive | NALP3 yeast rt inactive
CCN(CCO)c1nc(NCc2ccccc2)c2cnn(C)c2n1	none
Cc1ccc2nsnc2c1NC(=O)c1cncc(Br)c1	none
O=C(Nc1ccc(S(=O)(=O)N2CCCCC2)cc1)C1CC(=O)N(c2ccc(Cl)cc2)C1 (stereo not given)	none
CN(CC(=O)Nc1cccc(F)c1)C(=O)c1cccnc1Sc1ccccc1Cl	none (no result: NALP1 yeast inh)
Cc1cccc(CNC(=O)C(C)n2nc(C)c3c(C)n(-c4ccccc4)nc3c2=O)c1 (stereo not given)	none
O=C(c1ccccc1[N+](=O)[O-])n1cnc2ccccc21	none
CCc1cc2cc(C)cc(C)c2nc1Cl	none
O=C(Nc1ncccc1O)c1cccc(S(=O)(=O)N2CCc3ccccc32)c1	NALP1 yeast inh 34
COc1ccc(CNC(=O)CN2CCN(S(=O)(=O)c3cccs3)CC2)cc1OC	NALP1 yeast inh 35
COc1cccc(NC(=O)NCc2c(-c3ccccc3)noc2C)c1	none
Cn1cnc2c1c(=O)n(CC(O)CO)c(=O)n2C (stereo not given)	none
Fc1ccc(-c2csc(N3CCC(c4ccccc4)C3)n2)cc1 (stereo not given)	NALP1 yeast inh 32
Cc1ccc(S(=O)(=O)Nc2cc(C(=O)Nc3cc(C)cc(C)c3)ccc2Cl)cc1	none (no result: NALP1 yeast inh)
CCSc1nnc(NC(=O)C2CCCCC2)s1	NLRP3 yeast inh 61.2 | NALP3 yeast conf 79.1 | Casp1-ASC yeast 67.0 | NALP3 yeast rt 61.1
COc1ccc(C2c3ccc4ccccc4c3Oc3ncn(CCN4CCOCC4)c(=N)c32)cc1 (stereo not given)	none
CC(=O)NCCc1ccc(C(=O)COC(=O)c2cc(C)oc2C)cc1	none (no result: NALP1 yeast inh)
CCOC(=O)C1CCN(C(=O)COC(=O)CSc2ccc(C(N)=O)cc2[N+](=O)[O-])CC1	none
Cn1c(SCc2nc(-c3ccc(Cl)cc3)no2)nnc1-c1ccco1	NLRP3 yeast inh 53 | NALP3 yeast conf 66 | Casp1-ASC yeast inactive | NALP3 yeast rt inactive
Cc1ccc(NC(=O)CN2C(=O)CNC2=O)cc1	none (no result: NALP1 yeast inh)
CCOC(=O)C1=C(COCCN)NC(C)=C(C(=O)OC)C1c1ccccc1Cl (stereo not given)	NLRP3 yeast inh 52.7! (no result: NALP1 yeast inh) | NALP3 yeast conf 58.8 | Casp1-ASC yeast inactive | NALP3 yeast rt inactive
O=C(Nc1ccccc1)c1cc2ccccc2o1	NLRP3 yeast inh 52 | NALP3 yeast conf 51 | Casp1-ASC yeast 53 | NALP3 yeast rt 53
Nc1nc(-c2ccccc2)nc(-c2ccccc2O)n1	none (no result: NALP1 yeast inh)
O=C(C1CCN(S(=O)(=O)c2ccc(Br)s2)CC1)N1CCc2ccccc21	NLRP3 yeast inh 55 | NALP3 yeast conf 64 | Casp1-ASC yeast 61 | NALP3 yeast rt inactive
CC1=NN(C(=O)c2ccc(Br)cc2)C(O)(C(F)(F)OC(F)(F)F)C1 (stereo not given)	NLRP3 yeast inh 50.7 | NALP3 yeast conf 49.8
Cc1ccc(S(=O)(=O)c2ncccc2[N+](=O)[O-])cc1	NALP1 yeast inh 36, NLRP3 yeast inh 58 | NALP3 yeast conf 69 | Casp1-ASC yeast 68 | NALP3 yeast rt 58
CCOc1cc(C(=O)N2CCC3(CC2)NCCc2[nH]cnc23)cc(OCC)c1OCC	none
Cc1ccc(S(=O)(=O)c2ncccc2N)cc1	none
COc1ccc(C(C)(C)C)cc1NC(=O)c1cncc(Br)c1	NLRP3 yeast inh 56.1 | NALP3 yeast conf 61.9 | Casp1-ASC yeast 58.1 | NALP3 yeast rt 54.9
CCCCC(=O)N1CCN(c2nc3ccc(F)cc3s2)CC1	none
CCN(CC)S(=O)(=O)c1cc(OC)c(C)cc1C	none
Cc1cc2ccccn2c1C(=O)c1ccccc1F	NLRP3 yeast inh 51 | NALP3 yeast conf 61 | Casp1-ASC yeast inactive | NALP3 yeast rt inactive
C=CCN(CC=C)C(=S)NC(=O)c1ccc(OC)cc1	none
c1ccc2nc(-c3nc4ccccc4[nH]3)ccc2c1	NLRP3 yeast inh 53 | NALP3 yeast conf 67 | Casp1-ASC yeast inactive | NALP3 yeast rt inactive
COc1ccccc1N1CCN(c2nccc(C)n2)CC1	NLRP3 yeast inh 51 | NALP3 yeast conf 63 | Casp1-ASC yeast 52 | NALP3 yeast rt inactive
Cc1ccc(S(=O)(=O)NCC(=O)OCC(=O)N(CCC#N)c2ccccc2)cc1	none (no result: NALP1 yeast inh)
COc1ccc(-c2nc3ccccc3s2)cc1NC(C)=O	NLRP3 yeast inh 51.3 | NALP3 yeast conf inactive | Casp1-ASC yeast inactive | NALP3 yeast rt inactive
COc1cccc2cc(C(=O)NCc3ccc(Cl)cc3)c(=N)oc12	none
CCCCNC(=O)O[C@@H]1C[C@H]2CCC(=O)N3CC[C@@H](C1)[C@@H]23	none
CCOC(=O)N1CCN(C(=O)Nc2ccc3nc(C)sc3c2)CC1	none
COc1ccccc1CN1CC(C(=O)NCCn2ccc(C)n2)CCC1=O (stereo not given)	none
Nc1c(-c2ccccc2)cnn1-c1cccc(Cl)c1	NLRP3 yeast inh 50.3 | NALP3 yeast conf 76.0 | Casp1-ASC yeast 59.2 | NALP3 yeast rt 54.5
CCCCNC(=O)c1onc(CSc2ccc(F)c(F)c2)c1C(=O)O	none
CCC(=Nc1ccccc1O)C1=C(O)CC(c2ccccc2)CC1=O (stereo not given)	NLRP3 yeast inh 62.1 | NALP3 yeast conf 73.9 | Casp1-ASC yeast 55.0 | NALP3 yeast rt 56.1
COc1cc(C(C[N+](=O)[O-])c2c(N)n(C)c(=O)n(C)c2=O)ccc1O (stereo not given)	NLRP3 yeast inh 50.2 | NALP3 yeast conf inactive
N#Cc1ccc(C(=O)OCCCc2cc3ccccc3c(=O)o2)cc1	NLRP3 yeast inh 65.6 (no result: NALP1 yeast inh) | NALP3 yeast conf 61.2 | Casp1-ASC yeast 60.8 | NALP3 yeast rt 63.1
N#C/C(=C\c1cn[nH]c1-c1ccc(Cl)cc1)C(=O)NC1CC1	none
CCN(C(=O)CSc1nnc(-c2c[nH]c3ccccc23)o1)C1CCS(=O)(=O)C1 (stereo not given)	none
O=C(COC(=O)CCS(=O)(=O)c1ccccc1)NC(=O)c1ccc(OC(F)F)cc1	none (no result: NALP1 yeast inh)
NCCc1nnc(SCc2c(F)cccc2Cl)o1	NLRP3 yeast inh 77.5 | NALP3 yeast conf 87.8 | Casp1-ASC yeast 71.5 | NALP3 yeast rt 83.0
